Data reported in the supplement of paper PMC7156485.

Tested on: HCC1569
Test: H1.0 immunofluorescence intensity relative to DMSO (% of DMSO); higher = stronger H1.0 induction, active = 140 or more
Settings: concentration: 10 µM; 24 h
How it was run: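 H1.0 nuclear intensity or cell number is stated as percent of the plate control, based on the median of replicates, and HCC1569 values were smoothed for positional effects. These came from HCC1569 and TDF cells treated with compounds at 10 µM for 24 h at 37 °C in triplicate, then fixed in 3.7% formaldehyde and stained with a rabbit anti-H1.0 antibody, an AlexaFluor 647 secondary and DAPI.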
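Note: TDF is a line of transformed human dermal fibroblasts of mesenchymal origin.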

H1.0 immunofluorescence intensity, inactive:
CCOc1nc2cccc(C(=O)O)c2n1Cc1ccc(-c2ccccc2-c2nn[nH]n2)cc1 [Candesartan] 99.7, C=Cc1c(C)c2cc3[nH]c(cc4nc(cc5nc(cc1[nH]2)C(C)=C5CCC(=O)O)C(CCC(=O)O)=C4C)c(C)c3C=C [Protoporphyrin IX disodium] 100, Cn1c(=O)c2c(ncn2C)n(C)c1=O [Caffeine] 91.3, CN(CCOc1ccc(NS(C)(=O)=O)cc1)CCc1ccc(NS(C)(=O)=O)cc1 [Dofetilide] 99.5, CCCCCCCCCCCCCCCC(=O)OC(CC(=O)O)C[N+](C)(C)C.[Cl-] (racemic) [Palmitoyl-DL-Carnitine chloride] 110, CNC(C)C1CCC(N)C(OC2C(N)CC(N)C(OC3OCC(C)(O)C(NC)C3O)C2O)O1 (configuration not stated) [Gentamycin] 117, CCCCCC=CCC=CCCCCCCCC(N)=O [Linoleamide] 99.2
